JMJD2A Tudor – blocks the human JMJD2A Tudor domain | O75164 | AlphaScreen JMJD2A-Tudor / H3K4me3 peptide binding | Potency, µM (highest dose often 114 µM), for inactives: top-dose activity change, negative = inhibition, hits mostly inhibitors | actives 4.4% (n = 390,000) | AID 504339; also: potency is read from the fitted curve at half-maximal effect; % is scaled to controls: 0 for no effect and ±100 for the full control effect; nearly all actives have a fitted effect of over 50% in size
HP1b binding inh – HP1-beta chromodomain-methylated histone interaction inhibition. P83916. AlphaScreen HP1-beta / biotin-H3K9me3 peptide binding. Potency, µM (doses to about 114 µM), without a hit: at the highest dose activity change, negative = inhibition, usual class: inhibitors. actives 0.56% (n = 390,000); also: potency is read from the fitted curve at half-maximal effect; nearly all actives have a fitted effect of over 70% in size
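HP1-beta protein (50 nM final) preincubated 30 min at room temperature with biotinylated H3(1-18)K9me3 peptide (50 nM) in PBS pH 7.4, 0.01% Tween-20, then compound added for 30 min. AlphaScreen streptavidin donor/nickel chelate acceptor beads (10 ug/mL final), 30 min dark, luminescence read.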
Six1-Eya2 inh – Six1/Eya2 interaction inhibition; actives 0.56% (n = 360,000); AID 651725; activity change, % (test concentration not listed); Q15475+O00167; AlphaScreen GST-Six1/His-Eya2 binding, biochemical; active compounds read low; in the data active = activity change below about -65%; inconclusive = mostly about -30% to -63%; also: % is scaled to controls: 0 for no effect and ±100 for the full control effect
Target sequence (O00167 whole entry, looked up): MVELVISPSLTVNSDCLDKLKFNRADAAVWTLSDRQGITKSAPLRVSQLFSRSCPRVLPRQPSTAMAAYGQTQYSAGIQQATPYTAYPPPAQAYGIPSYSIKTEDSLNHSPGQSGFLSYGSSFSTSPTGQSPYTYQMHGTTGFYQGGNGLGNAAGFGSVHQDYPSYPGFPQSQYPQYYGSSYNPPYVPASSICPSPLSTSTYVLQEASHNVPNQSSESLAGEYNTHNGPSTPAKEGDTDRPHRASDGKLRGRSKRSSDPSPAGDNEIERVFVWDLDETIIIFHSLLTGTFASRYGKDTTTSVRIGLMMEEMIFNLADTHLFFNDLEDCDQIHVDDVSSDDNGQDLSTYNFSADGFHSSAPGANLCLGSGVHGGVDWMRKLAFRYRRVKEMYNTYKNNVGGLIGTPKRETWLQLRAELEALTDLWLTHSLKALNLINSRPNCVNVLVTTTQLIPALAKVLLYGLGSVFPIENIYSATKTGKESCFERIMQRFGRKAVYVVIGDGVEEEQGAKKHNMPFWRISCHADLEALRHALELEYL
Target sequence (Q15475 whole entry, looked up): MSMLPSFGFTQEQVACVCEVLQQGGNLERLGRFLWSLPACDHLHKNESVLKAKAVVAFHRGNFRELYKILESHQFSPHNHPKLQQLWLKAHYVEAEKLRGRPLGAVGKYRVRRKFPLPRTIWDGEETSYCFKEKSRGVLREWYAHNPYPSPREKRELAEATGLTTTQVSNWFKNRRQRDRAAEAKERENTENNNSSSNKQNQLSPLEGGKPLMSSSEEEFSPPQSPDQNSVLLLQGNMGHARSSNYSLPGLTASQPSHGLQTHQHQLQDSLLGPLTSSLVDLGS
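AlphaScreen with GST-Six1 and His-Eya2 (5X mix: 250 nM and 500 nM), glutathione donor and nickel acceptor beads; buffer 50 mM Tris pH 8.0, 300 mM NaCl, 1 mM TCEP; 1 h at 37 C in the dark.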
CtBP-E1A blk – CtBP/E1A binding inhibition | AlphaScreen GST-E1A/His-CtBP binding, 1536-well; active compounds read low | activity change, % (concentration not given with the values) | actives 0.49% (n = 340,000) | AID 651724; in the data active = activity change below about -65%; inconclusive = mostly about -30% to -63%; also: % is scaled to controls: 0 for no effect and ±100 for the full control effect
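GST-E1A and His-tagged CtBP (125 nM each as 5X stock) were preincubated with pin-transferred compound for 2 h at 37 °C in the dark, then glutathione donor and nickel acceptor beads were added for 1 h before AlphaScreen reading.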
BAZ2B inh – blocks human BAZ2B. actives 4.4% (n = 360,000). Potency, µM (top dose mostly 114 µM), without a hit: top-dose activity change, negative = inhibition, usual class: inhibitors. Q9UIF8. AlphaScreen BAZ2B-H3K14Ac peptide displacement; also: potency is read from the fitted curve at half-maximal effect; % is scaled to controls: 0 for no effect and ±100 for the full control effect; nearly all actives have a fitted effect of over 60% in size
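In this displacement format the biotinylated H3(5-23) peptide acetylated at Lys14 serves as ligand at 50 nM, with BAZ2B at 50 nM in PBS pH 7.4 containing 0.01% Tween-20. Donor and acceptor beads are 10 ug/mL final.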
G9a inh – G9a (human) methyltransferase inhibition; Q96KQ7; G9a H3K9 monomethylation, AlphaScreen, 2 h; Potency, µM (titrated, usually from 102 µM), for inactives: at the highest dose activity, negative = inhibition, actives largely listed as inhibitors; actives 8.8% (n = 350,000); also: potency is read from the fitted curve at half-maximal effect; % is scaled to controls: 0 for no effect and ±100 for the full control effect; nearly all actives have a fitted effect of over 75% in size
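Compounds were preincubated with 20 nM G9a for 15 min, after which biotinylated H3K9 peptide (500 nM) and SAM (20 uM) started a 2 h room-temperature reaction. Monomethylated product was quantified by antibody-based AlphaScreen chemiluminescence.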
* marks the source's active call; other numbers are inactive results; [ ] = dose if it differs, or a comment. Hits are enriched below; roughly 10% of the tested compounds scored in any of these assays. Unless noted, calls follow the shape of the dose curve; as a rule, active = well fitted inhibition curve with a large enough effect; inconclusive = small, poorly fitted or top-dose-only effect; inactive = no such curve, though single readings can be large or run the other way.

How did CC(=O)N1CCN(Cc2nc3cc(NC(=O)COc4cccc(C)c4)ccc3n2C)CC1 do in these assays?
JMJD2A Tudor: -21%; HP1b binding inh: 10%; Six1-Eya2 inh: 1; CtBP-E1A blk: 0; BAZ2B inh: inconclusive; G9a inh: 6.3µM*

Results for CSc1nc2c(c(=O)[nH]c(=O)n2C)n1CCCc1ccccc1 ?
JMJD2A Tudor: -5%; HP1b binding inh: 31%; Six1-Eya2 inh: 11; CtBP-E1A blk: -3; BAZ2B inh: -2%; G9a inh: 71µM*

What do the screens show for `Cc1ccc([N+](=O)[O-])cc1S(=O)(=O)NCCc1c(C)[nH]c2ccccc12`?
JMJD2A Tudor: inconclusive; HP1b binding inh: -31%; Six1-Eya2 inh: -9; CtBP-E1A blk: 6; BAZ2B inh: 50µM*; G9a inh: inconclusive

How did O=C(CN(C(=O)c1csnn1)c1cccc(F)c1)NC1CCCC1 do in these assays?
JMJD2A Tudor: -10%; HP1b binding inh: 0%; Six1-Eya2 inh: -8; CtBP-E1A blk: 2; BAZ2B inh: 1%; G9a inh: 4%[59 µM]

Results for S=c1[nH]nc(-c2cccc(Cl)c2)n1Cc1ccccc1 ?
JMJD2A Tudor: inconclusive; HP1b binding inh: 36%; Six1-Eya2 inh: -11; CtBP-E1A blk: -7; BAZ2B inh: -35%; G9a inh: inconclusive

How did Clc1ccc(CN2CCN(c3ncccn3)CC2)c(Cl)c1 do in these assays?
JMJD2A Tudor: 18µM*; HP1b binding inh: inconclusive; Six1-Eya2 inh: 2; CtBP-E1A blk: 15; BAZ2B inh: inconclusive

Results for CN1CCN(Cc2nc3ccccc3c(=O)n2Cc2nc(-c3cccc([N+](=O)[O-])c3)cs2)CC1 ?
JMJD2A Tudor: inconclusive; HP1b binding inh: inconclusive; Six1-Eya2 inh: -18; CtBP-E1A blk: -17; BAZ2B inh: 40µM*; G9a inh: 25µM*

How did COc1ccccc1C(=O)NC1(C(F)(F)F)C(=O)Nc2c1c(=O)[nH]c(=O)n2CCc1ccccc1 (configuration not stated) do in these assays?
JMJD2A Tudor: -4%; HP1b binding inh: 20%; BAZ2B inh: -27%; G9a inh: -7%[59 µM]

Results for CCCn1cc(S(=O)(=O)c2ccc(CC)cc2)c(=O)c2ccccc21 ?
JMJD2A Tudor: -16%; HP1b binding inh: 11%; BAZ2B inh: -11%; G9a inh: -4%[59 µM]

Results for Cc1ccc(NC(=O)c2ccc(OC(F)(F)F)cc2)cc1S(=O)(=O)N(C)C ?
JMJD2A Tudor: 10%[57.1 µM]; HP1b binding inh: 46%; Six1-Eya2 inh: 4; CtBP-E1A blk: -4; BAZ2B inh: 13%; G9a inh: 22%[59 µM]

How did C#CCOCCOCCOCCNc1nc(N2CCN(C(=O)C([C@@H](C)O)n3cc([C@@H](N)CCCCN)nn3)CC2)nc(N2CCN(C(=O)[C@H](CC(N)=O)n3cc([C@@H](N)C(C)C)nn3)CC2)n1 (some centres not stated) do in these assays?
JMJD2A Tudor: inconclusive; HP1b binding inh: 18%; Six1-Eya2 inh: -1; CtBP-E1A blk: -6

Results for O=C(N/N=C/c1ccc2ncccc2c1)c1cccc([N+](=O)[O-])c1 ?
JMJD2A Tudor: inconclusive; HP1b binding inh: 205%; Six1-Eya2 inh: -25; CtBP-E1A blk: -7; BAZ2B inh: -39%; G9a inh: 79µM*

What do the screens show for `COc1ccc2cc(CCNS(=O)(=O)c3ccc(C)cc3)c(=O)[nH]c2c1`?
JMJD2A Tudor: -7%; HP1b binding inh: 10%; BAZ2B inh: -5%; G9a inh: 5%[59 µM]

Results for O=C(NCCCn1ccnc1)/C(=C/c1ccco1)NC(=O)c1cccs1 ?
JMJD2A Tudor: -8%[11.4 µM]; HP1b binding inh: 30%; Six1-Eya2 inh: 0; BAZ2B inh: 79µM*; G9a inh: inconclusive

How did O=c1ccc(NS(=O)(=O)c2ccccc2Cl)cn1Cc1ccc(Cl)c(Cl)c1 do in these assays?
JMJD2A Tudor: -25%; HP1b binding inh: 17%; Six1-Eya2 inh: -2; BAZ2B inh: 56µM*; G9a inh: 28µM*

What do the screens show for `O=C(Nc1cccc([N+](=O)[O-])c1)NC1CCS(=O)(=O)C1` (configuration not stated)?
JMJD2A Tudor: 6%; HP1b binding inh: 32%; Six1-Eya2 inh: 7; CtBP-E1A blk: 11; BAZ2B inh: 8%; G9a inh: 59%

What do the screens show for `Cc1ccc(N=Cc2sc(O)c3ccccc23)c(C)c1`?
JMJD2A Tudor: -6%; HP1b binding inh: -4%; Six1-Eya2 inh: 3; CtBP-E1A blk: 2; BAZ2B inh: 14%; G9a inh: 8.9µM*

Results for CSc1ccc(-c2sc(Nc3cccc4ccccc34)n[n+]2-c2ccccc2)cc1 ?
JMJD2A Tudor: 79µM*; HP1b binding inh: 13%; Six1-Eya2 inh: -21; CtBP-E1A blk: -25; BAZ2B inh: 18µM*

Results for COc1ccc(OC)c(/C=C/C(=O)OCC(=O)N2CCCCC2)c1 ?
JMJD2A Tudor: 5%; HP1b binding inh: 33%; Six1-Eya2 inh: -15; CtBP-E1A blk: -77*

Results for COc1ccc(C(=O)O)cc1Nc1nc2ccc(C)cc2n2cnnc12 ?
JMJD2A Tudor: -4%; HP1b binding inh: 18%; BAZ2B inh: 1%; G9a inh: -20%[59 µM]

What do the screens show for `CN1CCN(C(=O)c2ccc(CS(=O)Cc3ccc(Cl)cc3)o2)CC1` (configuration not stated)?
JMJD2A Tudor: -8%; HP1b binding inh: 24%; Six1-Eya2 inh: 4; CtBP-E1A blk: 1; BAZ2B inh: 0%; G9a inh: -8%

Results for COc1ccccc1N1CCN(S(=O)(=O)CCNC(=O)C(C)Oc2ccccc2)CC1 (configuration not stated) ?
Six1-Eya2 inh: -15; CtBP-E1A blk: -3

What do the screens show for `Clc1ccc(OCc2cn3cccnc3n2)c2ncccc12`?
JMJD2A Tudor: -16%; HP1b binding inh: 24%; Six1-Eya2 inh: -7; CtBP-E1A blk: 3; BAZ2B inh: -5%; G9a inh: 6%[12.7 µM]

What do the screens show for `CC1Oc2ccc(C#N)cc2N(Cc2ccccc2OC(F)(F)F)C1=O` (configuration not stated)?
Six1-Eya2 inh: 2; CtBP-E1A blk: -3

How did C[C@H](O)[C@@H]1C(=O)N2CCc3c([nH]c4ccccc34)[C@@H]2C[C@@H]1N(C)C(=O)c1cc(Cl)cc(Cl)c1 do in these assays?
Six1-Eya2 inh: -17; CtBP-E1A blk: -6

How did O=c1cc(CSc2nnnn2-c2ccccc2)[nH]c2[nH]n(-c3ccccc3)c(=O)c12 do in these assays?
JMJD2A Tudor: 89µM*; HP1b binding inh: -16%; Six1-Eya2 inh: -20; CtBP-E1A blk: 14; BAZ2B inh: inconclusive; G9a inh: inconclusive

How did CCc1nc2nc(C)c(NS(=O)(=O)c3ccc(C)cc3)c(=O)n2[nH]1 do in these assays?
JMJD2A Tudor: -3%; HP1b binding inh: 29%; BAZ2B inh: -10%; G9a inh: -28%[59 µM]
